From PubChem BioAssay (NCI)
This is part of a sample that, as a whole, favours compounds with a hit. Of some 79,000 tested, about 15% had one in any assay. A number with no mark means an inactive call. Calls of active or inactive are those of the source. Cut-off read from the data, not from the text of the source: active = growth inhibition above about 70%; inactive = the rest.

Legend:
[1] = NCI Yeast Anticancer Drug Screen. Data for the rad52 strain (AID 147);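 note: 0% = growth of vehicle-treated control cultures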; details: S. cerevisiae rad52 mutant growth inhibition, stronger effect = higher value
How it was run: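 Here a repair-compromised yeast strain receives each compound; its growth is then quantified and normalised to vehicle-only controls.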

[2] = NCI Yeast Anticancer Drug Screen. Data for the wt1 strain (AID 149);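 note: 0% = growth of vehicle-treated wt1 cultures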; details: S. cerevisiae wt1 strain (SPY 50644) growth inhibition, stronger effect = higher value
How it was run: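 The wt1 strain was treated with compounds, and growth was compared with vehicle-treated cultures to give inhibition.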

[3] = NCI Yeast Anticancer Drug Screen. Data for the rad50EPP+ strain (AID 151);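 note: 0% = growth of vehicle-treated control cultures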; details: S. cerevisiae rad50 mutant strain, stronger effect = higher value
How it was run: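 Read-out is yeast growth inhibition relative to vehicle; cells used were the rad50EPP+ strain.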

[4] = NCI Yeast Anticancer Drug Screen. Data for the rad50 strain (AID 155);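 note: 0% = growth of vehicle-only cultures of the same strain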; details: S. cerevisiae rad50 strain growth inhibition, stronger effect = higher value
How it was run: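 Cells are treated with compound, grown, and their growth is then scored against vehicle-only cultures of the same repair-deficient yeast strain.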

[5] = NCI Yeast Anticancer Drug Screen. Data for the mec2-1 strain (AID 157); details: S. cerevisiae mec2-1 strain, stronger effect = higher value
How it was run: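 Using mec2-1 yeast: add compound, measure growth, express inhibition versus vehicle-treated cultures.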

[6] = NCI Yeast Anticancer Drug Screen. Data for the rad14 strain (AID 159);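 note: 0% = growth of vehicle-treated control cultures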; details: S. cerevisiae rad14 strain growth inhibition, stronger effect = higher value
How it was run: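 Readout: yeast growth inhibition, referenced to vehicle-only cultures. Strain bears a defined alteration in DNA damage repair.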

[7] = NCI Yeast Anticancer Drug Screen. Data for the sgs1 mgt1 strain (AID 161);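 note: 0% = growth of cultures given vehicle only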; details: S. cerevisiae sgs1 mgt1 strain, stronger effect = higher value
How it was run: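 Percent growth inhibition was derived by comparing compound-exposed mutant yeast with vehicle-exposed cultures. The strain carries alterations in DNA damage repair.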

[8] = NCI Yeast Anticancer Drug Screen. Data for the CLN2oe strain (AID 163);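 note: 0% = growth of vehicle-only control cultures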; details: S. cerevisiae CLN2oe strain, stronger effect = higher value
How it was run: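 Whole-cell yeast growth assay. A strain engineered for altered cell-cycle control received compound, and inhibition relative to vehicle-treated cultures was recorded.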

[9] = NCI Yeast Anticancer Drug Screen. Data for the cln2 rad14 strain (AID 165);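 note: 0% = growth equal to vehicle treated cultures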; details: S. cerevisiae cln2 rad14 strain, stronger effect = higher value
How it was run: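 Yeast strain cln2 rad14, bearing defects in cell cycle control and DNA repair, serves as the test system; values reflect growth inhibition compared with vehicle.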

[10] = NCI Yeast Anticancer Drug Screen. Data for the wt2 strain (AID 169);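 note: 0% = growth of vehicle-treated yeast cultures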; details: S. cerevisiae wt2 strain growth inhibition, stronger effect = higher value
How it was run: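 Treated yeast vs. vehicle-treated yeast: growth inhibition determined.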

[11] = NCI Yeast Anticancer Drug Screen. Data for the mlh1 strain (AID 171);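 note: 0% = growth of vehicle-treated control cultures of the same strain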; details: S. cerevisiae mlh1 strain growth inhibition, stronger effect = higher value
How it was run: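 A yeast strain with a defined genetic lesion serves as the test organism. Cultures receive compound or vehicle, and growth is measured.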

[12] = NCI Yeast Anticancer Drug Screen. Data for the sgs1 strain (AID 173);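 note: 0% = growth of vehicle-only control cultures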; details: S. cerevisiae sgs1 mutant, stronger effect = higher value
How it was run: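 A genetically defined yeast mutant is incubated with the test compound, and its growth is compared to that of the same strain given vehicle.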

[13] = NCI Yeast Anticancer Drug Screen. Data for the mlh1 rad18 strain (AID 175); details: S. cerevisiae mlh1 rad18 strain growth inhibition, stronger effect = higher value
How it was run: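 Steps: expose repair-defective yeast to compound; measure growth; express inhibition against vehicle-treated controls.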

[14] = NCI Yeast Anticancer Drug Screen. Data for the rad18 strain (AID 177); details: S. cerevisiae rad18 mutant growth inhibition, stronger effect = higher value
How it was run: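 Measured value is growth inhibition of a yeast strain bearing a DNA repair alteration, referenced to vehicle-treated cells.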

[15] = NCI Yeast Anticancer Drug Screen. Data for the bub3 strain (AID 167); details: S. cerevisiae bub3 mutant strain, stronger effect = higher value
How it was run: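 Part of a panel of yeast mutants defective in DNA damage repair or cell cycle regulation. Each strain is grown with compound, and inhibition is calculated relative to solvent-treated cultures.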

[16] = at 5.0 µM (retest, dose inferred, filed as 0.5)
[17] = at 50.0 µM (retest, dose inferred, filed as 5.0)

`COc1ccc(/C=C(\NC(=O)c2ccccc2)C(=O)NN(C)c2ccnc3cc(Cl)ccc23)cc1OC` gave a growth inhibition ([1]; at 1.2 µM) of 3%, a growth inhibition ([1]; at 3.7 µM) of 1% and a growth inhibition ([1]; at 11.0 µM) of 12%. It also gave a growth inhibition ([1]; at 33.0 µM) of 5%, a growth inhibition ([1]; at 100.0 µM) of 27% and a growth inhibition ([2]; at 1.2 µM) of -41%. The growth inhibition ([2]; at 3.7 µM) was 0%, the growth inhibition ([2]; at 11.0 µM) was 3% and the growth inhibition ([2]; at 33.0 µM) was 11%. It also gave a growth inhibition ([2]; at 100.0 µM) of 15%, a growth inhibition ([3]; at 1.2 µM) of 4% and a growth inhibition ([3]; at 3.7 µM) of 20%. For the same molecule, the growth inhibition ([3]; at 11.0 µM) was 78% (active), the growth inhibition ([3]; at 33.0 µM) was 90% (active) and the growth inhibition ([3]; at 100.0 µM) was 78% (active). The growth inhibition ([4]; at 1.2 µM) was -1%, the growth inhibition ([4]; at 3.7 µM) was 7% and the growth inhibition [4, 16] was 0%. It also gave a growth inhibition ([4]; at 11.0 µM) of 19%, a growth inhibition ([4]; at 33.0 µM) of 30% and a growth inhibition [4, 17] of 30%. The growth inhibition ([4]; at 50.0 µM) was 86.5% (active), the growth inhibition ([4]; at 100.0 µM) was 36% and the growth inhibition ([5]; at 1.2 µM) was -2%. For the same molecule, the growth inhibition ([5]; at 3.7 µM) was -3%, the growth inhibition [5, 16] was -12% and the growth inhibition ([5]; at 11.0 µM) was 0%. The growth inhibition ([5]; at 33.0 µM) was 11%, the growth inhibition [5, 17] was -14% and the growth inhibition ([5]; at 50.0 µM) was 28.6%. For the same molecule, the growth inhibition ([5]; at 100.0 µM) was 10%, the growth inhibition ([6]; at 1.2 µM) was 2% and the growth inhibition ([6]; at 3.7 µM) was 5%. For the same molecule, the growth inhibition ([6]; at 11.0 µM) was 8%, the growth inhibition ([6]; at 33.0 µM) was 8% and the growth inhibition ([6]; at 100.0 µM) was 6%. For the same molecule, the growth inhibition [7, 16] was -6%, the growth inhibition [7, 17] was -6% and the growth inhibition ([7]; at 50.0 µM) was 73.1% (active). For the same molecule, the growth inhibition ([8]; at 1.2 µM) was -2%, the growth inhibition ([8]; at 3.7 µM) was 6% and the growth inhibition ([8]; at 11.0 µM) was 38%. It also gave a growth inhibition ([8]; at 33.0 µM) of 48%, a growth inhibition ([8]; at 100.0 µM) of 58% and a growth inhibition [9, 16] of 28%. The growth inhibition [9, 17] was 5%, the growth inhibition ([9]; at 50.0 µM) was 55.4% and the growth inhibition ([10]; at 1.2 µM) was -1%. For the same molecule, the growth inhibition ([10]; at 3.7 µM) was 4%, the growth inhibition ([10]; at 11.0 µM) was 31% and the growth inhibition ([10]; at 33.0 µM) was 36%. It also gave a growth inhibition ([10]; at 100.0 µM) of 27%, a growth inhibition ([11]; at 1.2 µM) of -2% and a growth inhibition ([11]; at 3.7 µM) of 1%. For the same molecule, the growth inhibition ([11]; at 11.0 µM) was 6%, the growth inhibition ([11]; at 33.0 µM) was 15% and the growth inhibition ([11]; at 100.0 µM) was 25%. For the same molecule, the growth inhibition ([12]; at 1.2 µM) was 0%, the growth inhibition ([12]; at 3.7 µM) was 3% and the growth inhibition ([12]; at 11.0 µM) was 7%. It also gave a growth inhibition ([12]; at 33.0 µM) of 21%, a growth inhibition ([12]; at 100.0 µM) of 31% and a growth inhibition [13, 16] of 0%. The growth inhibition [13, 17] was 1%, the growth inhibition ([13]; at 50.0 µM) was 87.1% (active) and the growth inhibition ([14]; at 1.2 µM) was 2%. The growth inhibition ([14]; at 3.7 µM) was 5%, the growth inhibition ([14]; at 11.0 µM) was 11% and the growth inhibition ([14]; at 33.0 µM) was 41%. The growth inhibition ([14]; at 100.0 µM) was 50%.

Work on `Clc1cc(Cc2ccc(N=C/C=C/c3ccccc3)c(Cl)c2)ccc1N=C/C=C\c1ccccc1` yielded a growth inhibition ([1]; at 1.2 µM) of 11%, a growth inhibition ([1]; at 3.7 µM) of -1% and a growth inhibition ([1]; at 11.0 µM) of 4%. The growth inhibition ([1]; at 33.0 µM) was 9%, the growth inhibition ([1]; at 100.0 µM) was 30% and the growth inhibition ([2]; at 1.2 µM) was -5%. It also gave a growth inhibition ([2]; at 3.7 µM) of -4%, a growth inhibition ([2]; at 11.0 µM) of -5% and a growth inhibition ([2]; at 33.0 µM) of 1%. For the same molecule, the growth inhibition ([2]; at 100.0 µM) was 14%, the growth inhibition ([3]; at 1.2 µM) was 18% and the growth inhibition ([3]; at 3.7 µM) was -4%. For the same molecule, the growth inhibition ([3]; at 11.0 µM) was 15%, the growth inhibition ([3]; at 33.0 µM) was 15% and the growth inhibition ([3]; at 100.0 µM) was 21%. For the same molecule, the growth inhibition ([4]; at 1.2 µM) was 13%, the growth inhibition ([4]; at 3.7 µM) was 3% and the growth inhibition [4, 16] was 100% (active). For the same molecule, the growth inhibition ([4]; at 11.0 µM) was 8%, the growth inhibition ([4]; at 33.0 µM) was 5% and the growth inhibition [4, 17] was 100% (active). For the same molecule, the growth inhibition ([4]; at 50.0 µM) was 71.3% (active), the growth inhibition ([4]; at 100.0 µM) was 32% and the growth inhibition ([5]; at 1.2 µM) was 17%. For the same molecule, the growth inhibition ([5]; at 3.7 µM) was 20%, the growth inhibition [5, 16] was 100% (active) and the growth inhibition ([5]; at 11.0 µM) was 9%. For the same molecule, the growth inhibition ([5]; at 33.0 µM) was -11%, the growth inhibition [5, 17] was 99% (active) and the growth inhibition ([5]; at 50.0 µM) was 33.1%. For the same molecule, the growth inhibition ([5]; at 100.0 µM) was 19%, the growth inhibition ([6]; at 1.2 µM) was -8% and the growth inhibition ([6]; at 3.7 µM) was -20%. The growth inhibition ([6]; at 11.0 µM) was -14%, the growth inhibition ([6]; at 33.0 µM) was -19% and the growth inhibition ([6]; at 100.0 µM) was 19%. For the same molecule, the growth inhibition [7, 16] was -23%, the growth inhibition [7, 17] was 88% (active) and the growth inhibition ([7]; at 50.0 µM) was 62.7%. The growth inhibition ([8]; at 1.2 µM) was -3%, the growth inhibition ([8]; at 3.7 µM) was -18% and the growth inhibition ([8]; at 11.0 µM) was -20%. The growth inhibition ([8]; at 33.0 µM) was -31%, the growth inhibition ([8]; at 100.0 µM) was 3% and the growth inhibition [9, 16] was 14%. For the same molecule, the growth inhibition [9, 17] was 74% (active), the growth inhibition ([9]; at 50.0 µM) was 58.8% and the growth inhibition ([15]; at 1.2 µM) was -12%. It also gave a growth inhibition ([15]; at 3.7 µM) of 1%, a growth inhibition [15, 16] of 30% and a growth inhibition ([15]; at 11.0 µM) of -9%. For the same molecule, the growth inhibition ([15]; at 33.0 µM) was -9%, the growth inhibition [15, 17] was 86% (active) and the growth inhibition ([15]; at 50.0 µM) was 54.1%. For the same molecule, the growth inhibition ([15]; at 100.0 µM) was -7%, the growth inhibition ([10]; at 1.2 µM) was -11% and the growth inhibition ([10]; at 3.7 µM) was -17%. The growth inhibition ([10]; at 11.0 µM) was -8%, the growth inhibition ([10]; at 33.0 µM) was 4% and the growth inhibition ([10]; at 100.0 µM) was 26%. For the same molecule, the growth inhibition ([11]; at 1.2 µM) was -16%, the growth inhibition ([11]; at 3.7 µM) was -9% and the growth inhibition ([11]; at 11.0 µM) was -17%. For the same molecule, the growth inhibition ([11]; at 33.0 µM) was -10%, the growth inhibition ([11]; at 100.0 µM) was 12% and the growth inhibition [13, 16] was 100% (active). For the same molecule, the growth inhibition [13, 17] was 100% (active), the growth inhibition ([13]; at 50.0 µM) was 64.7% and the growth inhibition ([14]; at 1.2 µM) was 1%. For the same molecule, the growth inhibition ([14]; at 3.7 µM) was -11%, the growth inhibition ([14]; at 11.0 µM) was -20% and the growth inhibition ([14]; at 33.0 µM) was -25%. The growth inhibition ([14]; at 100.0 µM) was 24%.
